This passage reports inhibition results from ChEMBL document CHEMBL1961873, “Compounds: GSK PKIS; Assays: Nanosyn kinase panel” (2012).

Test [1] concerns the target Tyrosine-protein kinase receptor UFO (Homo sapiens) (UniProt P30530). As to conditions: at 1 µM.
In test [2] the target is Tyrosine-protein kinase Blk (Homo sapiens) (UniProt P51451). As to conditions: at 0.1 µM.
Test [3] shares this target. As to conditions: at 1 µM.
The target of test [4] is T1, Cytoplasmic tyrosine-protein kinase BMX (Homo sapiens) (UniProt P51813).
T1 sequence (whole entry): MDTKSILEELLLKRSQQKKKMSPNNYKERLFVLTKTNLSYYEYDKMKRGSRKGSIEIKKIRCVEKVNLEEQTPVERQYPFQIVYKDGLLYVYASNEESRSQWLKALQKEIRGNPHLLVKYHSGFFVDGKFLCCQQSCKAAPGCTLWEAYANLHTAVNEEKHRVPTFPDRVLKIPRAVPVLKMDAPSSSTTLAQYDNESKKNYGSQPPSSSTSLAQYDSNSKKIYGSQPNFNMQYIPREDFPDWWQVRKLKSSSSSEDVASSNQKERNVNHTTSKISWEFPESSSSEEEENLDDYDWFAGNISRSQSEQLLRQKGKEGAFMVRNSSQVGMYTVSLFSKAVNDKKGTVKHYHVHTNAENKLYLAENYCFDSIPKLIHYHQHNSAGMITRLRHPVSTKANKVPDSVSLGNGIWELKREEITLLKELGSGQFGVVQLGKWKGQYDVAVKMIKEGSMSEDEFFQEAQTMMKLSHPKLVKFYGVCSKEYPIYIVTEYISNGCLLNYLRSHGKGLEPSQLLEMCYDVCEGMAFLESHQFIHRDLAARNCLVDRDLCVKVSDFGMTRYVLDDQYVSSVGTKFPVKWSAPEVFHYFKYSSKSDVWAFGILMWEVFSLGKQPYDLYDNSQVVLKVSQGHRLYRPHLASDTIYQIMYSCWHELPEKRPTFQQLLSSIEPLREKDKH
As to conditions: at 0.1 µM.

The target in test [5] is T1, Cytoplasmic tyrosine-protein kinase BMX (Homo sapiens). As to conditions: at 1 µM.
In test [6] the target is Protein-tyrosine kinase 6 (Homo sapiens) (UniProt Q13882). As to conditions: at 0.1 µM.
Chain of Protein-tyrosine kinase 6 (Homo sapiens) (Q13882 whole entry, looked up): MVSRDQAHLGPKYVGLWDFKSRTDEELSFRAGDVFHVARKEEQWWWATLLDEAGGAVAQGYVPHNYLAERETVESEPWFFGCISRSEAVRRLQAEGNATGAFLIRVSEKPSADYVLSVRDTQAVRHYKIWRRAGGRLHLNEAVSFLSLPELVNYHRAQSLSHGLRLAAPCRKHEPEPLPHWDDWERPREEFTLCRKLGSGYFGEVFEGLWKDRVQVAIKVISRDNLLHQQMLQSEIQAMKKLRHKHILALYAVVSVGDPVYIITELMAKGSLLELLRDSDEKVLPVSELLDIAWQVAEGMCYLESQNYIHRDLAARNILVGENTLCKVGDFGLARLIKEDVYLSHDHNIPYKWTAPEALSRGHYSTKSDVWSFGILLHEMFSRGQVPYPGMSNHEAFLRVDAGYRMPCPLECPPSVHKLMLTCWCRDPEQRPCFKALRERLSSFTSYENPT
For test [7] the target is unchanged. As to conditions: at 1 µM.
For test [8], the target named is Tyrosine-protein kinase BTK (Homo sapiens) (UniProt Q06187). As to conditions: at 0.1 µM.
Chain of Tyrosine-protein kinase BTK (Homo sapiens) (Q06187 whole entry): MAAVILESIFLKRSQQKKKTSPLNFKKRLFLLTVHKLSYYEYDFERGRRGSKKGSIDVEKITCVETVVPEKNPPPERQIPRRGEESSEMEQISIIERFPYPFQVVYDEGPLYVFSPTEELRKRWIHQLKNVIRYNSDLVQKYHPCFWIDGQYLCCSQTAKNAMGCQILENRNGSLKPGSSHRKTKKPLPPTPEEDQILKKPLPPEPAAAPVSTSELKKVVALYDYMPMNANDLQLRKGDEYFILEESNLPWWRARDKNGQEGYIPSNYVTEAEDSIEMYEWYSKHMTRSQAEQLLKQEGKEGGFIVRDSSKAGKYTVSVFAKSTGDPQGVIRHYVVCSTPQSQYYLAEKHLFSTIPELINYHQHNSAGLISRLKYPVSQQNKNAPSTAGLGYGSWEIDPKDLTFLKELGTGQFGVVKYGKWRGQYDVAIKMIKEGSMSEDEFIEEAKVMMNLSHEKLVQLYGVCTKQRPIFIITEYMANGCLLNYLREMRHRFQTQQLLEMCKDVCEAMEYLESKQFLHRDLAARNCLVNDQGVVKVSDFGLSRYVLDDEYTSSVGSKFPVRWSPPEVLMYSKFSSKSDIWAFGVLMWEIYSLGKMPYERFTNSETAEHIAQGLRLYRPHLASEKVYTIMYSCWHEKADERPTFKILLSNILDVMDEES
Test [9] has the same target. As to conditions: at 1 µM.
Test [10] has as its target Tyrosine-protein kinase CSK (Homo sapiens) (UniProt P41240). As to conditions: at 0.1 µM.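 Note: value given is the averaged percent inhibition of CSK kinase activity, from the GSK PKIS kinase inhibitor set screening panel.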

Chain of Tyrosine-protein kinase Blk (Homo sapiens) (P51451 2-505 limits assumed): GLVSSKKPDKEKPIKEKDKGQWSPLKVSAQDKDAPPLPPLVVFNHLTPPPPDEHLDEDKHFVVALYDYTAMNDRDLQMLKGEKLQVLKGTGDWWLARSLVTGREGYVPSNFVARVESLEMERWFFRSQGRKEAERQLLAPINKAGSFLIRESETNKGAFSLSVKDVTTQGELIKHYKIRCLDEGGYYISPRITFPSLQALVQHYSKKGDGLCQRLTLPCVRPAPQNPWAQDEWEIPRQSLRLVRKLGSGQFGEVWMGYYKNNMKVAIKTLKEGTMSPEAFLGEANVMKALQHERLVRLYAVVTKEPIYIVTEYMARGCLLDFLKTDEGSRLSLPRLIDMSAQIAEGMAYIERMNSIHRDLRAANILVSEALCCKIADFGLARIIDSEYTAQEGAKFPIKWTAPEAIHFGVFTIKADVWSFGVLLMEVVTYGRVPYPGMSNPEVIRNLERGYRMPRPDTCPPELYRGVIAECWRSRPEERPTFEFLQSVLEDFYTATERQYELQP
Chain of Tyrosine-protein kinase CSK (Homo sapiens) (P41240 2-450 limits assumed): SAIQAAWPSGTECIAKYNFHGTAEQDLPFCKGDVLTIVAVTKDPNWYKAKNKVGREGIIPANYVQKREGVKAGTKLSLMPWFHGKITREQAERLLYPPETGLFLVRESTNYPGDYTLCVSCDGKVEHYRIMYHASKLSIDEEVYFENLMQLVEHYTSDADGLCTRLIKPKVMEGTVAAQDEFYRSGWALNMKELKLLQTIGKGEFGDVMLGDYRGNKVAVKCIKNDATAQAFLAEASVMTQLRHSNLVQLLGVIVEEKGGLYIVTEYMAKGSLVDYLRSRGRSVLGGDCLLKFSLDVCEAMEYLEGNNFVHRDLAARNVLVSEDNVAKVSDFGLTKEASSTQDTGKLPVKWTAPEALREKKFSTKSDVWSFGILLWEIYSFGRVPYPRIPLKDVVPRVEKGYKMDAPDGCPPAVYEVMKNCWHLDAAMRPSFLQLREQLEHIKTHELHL
Chain of Tyrosine-protein kinase receptor UFO (Homo sapiens) (P30530 whole entry): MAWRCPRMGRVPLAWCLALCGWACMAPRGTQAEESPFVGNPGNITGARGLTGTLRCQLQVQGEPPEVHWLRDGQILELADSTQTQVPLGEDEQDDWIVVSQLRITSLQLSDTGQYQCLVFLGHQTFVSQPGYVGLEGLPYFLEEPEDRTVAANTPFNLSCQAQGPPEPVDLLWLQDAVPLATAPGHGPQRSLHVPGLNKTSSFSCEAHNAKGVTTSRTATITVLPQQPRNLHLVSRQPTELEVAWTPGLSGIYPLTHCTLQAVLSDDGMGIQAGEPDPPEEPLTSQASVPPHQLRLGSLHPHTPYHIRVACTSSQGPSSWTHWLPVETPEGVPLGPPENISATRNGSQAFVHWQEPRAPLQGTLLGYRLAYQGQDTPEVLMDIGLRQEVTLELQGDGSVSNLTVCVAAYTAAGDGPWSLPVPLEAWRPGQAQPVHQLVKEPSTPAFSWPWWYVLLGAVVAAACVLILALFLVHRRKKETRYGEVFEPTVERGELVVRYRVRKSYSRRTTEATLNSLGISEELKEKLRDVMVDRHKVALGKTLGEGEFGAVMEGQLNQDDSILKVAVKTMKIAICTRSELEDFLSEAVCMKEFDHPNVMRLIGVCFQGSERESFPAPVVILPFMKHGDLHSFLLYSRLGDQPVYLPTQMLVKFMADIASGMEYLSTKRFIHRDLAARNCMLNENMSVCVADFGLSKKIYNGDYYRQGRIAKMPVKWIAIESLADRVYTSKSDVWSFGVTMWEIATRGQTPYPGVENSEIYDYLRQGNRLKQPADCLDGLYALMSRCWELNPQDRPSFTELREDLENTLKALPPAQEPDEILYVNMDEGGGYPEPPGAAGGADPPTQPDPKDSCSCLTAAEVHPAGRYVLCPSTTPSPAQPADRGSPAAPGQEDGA

For the compound `NS(=O)(=O)c1ccc(N/C=C2\C(=O)Nc3ccc4ncsc4c32)cc1`, the inhibition (in general, the drop in the measured response relative to a control, in per cent) was 24.7% in [1]; 5.86% in test [2]; 36.7% in test [3]; 3.85% in test [4]; 6.44% in test [5]; 2.1% in test [6]. Besides, the inhibition in test [7] was 4.82%; in [8] it was -2.5%; in [9], 0.29%; in test [10], 1.61%.
As to `Fc1ccc(-c2ncn(C3CCNCC3)c2-c2ccnc(Oc3ccccc3)n2)cc1`, the inhibition in [1] was -3.54%; in test [2], -3.23%; in test [3] it was -0.29%; in test [4], 0.89%; in test [5] it was 2.13%; in [6], 2.9%. Moreover, the inhibition in test [7] was 3.59%; in test [8], -4.26%; in test [9], -4.63%; in test [10] it was 1.9%.
For `COc1cc(C=NNc2ncnc3c2cnn3Cc2ccccc2)ccc1O`, the inhibition is 6.34% in test [1]; 0.65% in [2]; 23.8% in [3]; 2.02% in test [4]; 16.9% in test [5]; -4.22% in [6]. Further, the inhibition in test [7] was -0.85%; in test [8], -1.51%; in test [9], -0.27%; in test [10], -6.66%.
On to `CCn1c(-c2nonc2N)nc2c(C#CC(C)(C)O)ncc(OCC3CCNCC3)c21`, for which the inhibition in test [1] is -2.43%; in test [2] it was -1.83%; in [3], -1.39%; in test [4], -4.33%; in test [5], 2.37%; in [6], 4.21%. Besides, the inhibition is 4.11% in test [7], -3.09% in test [8], -3.54% in test [9] and 5.4% in test [10].
For the compound `NC(=O)c1sc(-n2cnc3cc(C(F)(F)F)ccc32)cc1OCc1ccccc1Br`, the inhibition is 1.55% in test [1]; 1.67% in [2]; 2.39% in test [3]; -0.71% in test [4]; 0.62% in test [5]; 2.49% in test [6]. Besides, the inhibition was 0.4% in test [7], 0.15% in [8], -0.21% in test [9] and -3.78% in [10].
Turning to `CCn1c(-c2nonc2N)nc2c(C#CC(C)(C)O)nc(O[C@@H](CN)c3ccccc3)cc21`, the inhibition in [1] is 8.92%; in test [2], -0.06%; in test [3], 10.1%; in test [4], 2.29%; in [5], -1.16%; in [6], -1.39%. Also, the inhibition in [7] was -2.85%; in test [8], -2.57%; in [9], -0.15%; in [10], -5%.
On to `CCn1c(-c2nonc2N)nc2c(C#CCN)ncc(OCCCN)c21`, for which the inhibition is 7.15% in test [1]; 0.22% in test [2]; -2.12% in [3]; -0.45% in [4]; -3% in test [5]; -6.06% in test [6]. The inhibition in test [7] is -3.37%; in test [8], 2.31%; in test [9] it was 2.06%; in test [10], -0.42%.
With `CCn1c(-c2nonc2N)nc2c(C#CC(C)(C)O)ncc(OC[C@@H]3CCCN3)c21`, the inhibition is 0.17% in test [1]; 2.44% in test [2]; 1.76% in test [3]; 1.21% in test [4]; -0.7% in [5]; 3.05% in test [6]. The inhibition in test [7] was 2.47%; in test [8] it was 0.66%; in test [9], 1.17%; in test [10] it was -1.37%.
Regarding `COc1cccc(-n2ncc3c(N/N=C/c4ccncc4)ncnc32)c1`, the inhibition in test [1] is 6.36%; in test [2] it was 13.3%; in test [3] it was 63.6%; in [4], 12.2%; in test [5] it was 46.6%; in test [6] it was 6.09%. In addition, the inhibition in test [7] was 23.1%; in [8] it was -0.08%; in test [9], 2.16%; in test [10] it was 5.5%.
Turning to `Nc1nonc1-c1nc2cnccc2n1C1CCCCC1`, the inhibition was 4.86% in [1]; -1.07% in test [2]; 0.24% in test [3]; 1.92% in test [4]; -1.58% in test [5]; -5.22% in test [6]. Also, the inhibition in test [7] was -3%; in [8] it was -0.64%; in [9] it was -0.36%; in test [10] it was -1.78%.
On to `COc1cc2c(cc1Nc1nc(Nc3ccsc3C(N)=O)c3cc[nH]c3n1)N(C(=O)CN(C)C)CCC2`, for which the inhibition was determined as 66.8% in test [1]; 7.36% in test [2]; 10.6% in [3]; 0.79% in test [4]; 1.32% in test [5]; 0.16% in test [6]. Besides, the inhibition in test [7] was 3.39%; in [8], 0.44%; in [9], 1%; in test [10] it was -7.26%.
With `COc1cccc(COc2cc(-n3cnc4ccccc43)sc2C(N)=O)c1`, the inhibition in [1] is -0.71%; in test [2] it was 0.3%; in test [3], -1.09%; in test [4] it was -0.68%; in test [5], -1.24%; in [6], -0.05%. In addition, the inhibition was 1.34% in test [7], 0.36% in test [8], -0.76% in test [9] and -1.48% in test [10].
As for `Cc1cc(-c2ccco2)cc(C)c1/C=C/c1cncc(-c2nn[nH]n2)c1`, the inhibition in [1] stood at 1.57%; in [2] it was 1.51%; in test [3], 9%; in test [4], 0.7%; in test [5], 2.83%; in test [6], 0.11%. For the same compound, the inhibition in test [7] amounted to 3.58%; in [8], 0.68%; in test [9], 1.5%; in test [10], 0.88%.
`NS(=O)(=O)c1ccc(-c2ccc3c(NC(=O)C4CC4)n[nH]c3c2)cc1`: the inhibition in [1] is -2.63%; in [2] it was 1.89%; in test [3], 6.01%; in [4], 4.98%; in test [5], 3.87%; in [6], 0.27%. The inhibition in test [7] is 1.67%; in test [8], 1.8%; in test [9], 1.47%; in test [10], 6.64%.
